Source: PubChem (National Center for Advancing Translational Sciences (NCATS))
Pol eta inh-1: inhibitors of human DNA polymerase eta; Potency, µM (highest dose often 114 µM), without a hit: at the highest dose activity change, negative = inhibition, actives largely listed as inhibitors; recombinant Pol eta, fluorescent DNA replication assay; 390,000 compounds, 1.2% hits; also: potency is read from the fitted curve at half-maximal effect; % is scaled to controls: 0 for no effect and ±100 for the full control effect
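Pol eta at 10 nM preincubated with compounds 15 min at room temperature; reaction started with fluorescent substrate (50 nM final) and read kinetically at 0 and 10 min.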
Pol kappa inh-1: inhibitors of human DNA polymerase kappa; Q9UBT6; purified Pol kappa, fluorescent DNA synthesis assay, 10 min; Potency, µM (highest dose often 107 µM), inactives show top-dose activity, negative = inhibition, usual class: inhibitors; 400,000 compounds, 0.53% hits; AID 588579; also: potency is read from the fitted curve at half-maximal effect; % is scaled to controls: 0 for no effect and ±100 for the full control effect
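Inhibition of 10 nM Pol kappa is measured by a fluorescent read-out at 0 and 10 min following addition of 50 nM substrate (final), with a 15-min room-temperature compound preincubation.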
Pol beta inh: blocks human DNA polymerase beta activity; AID 485314; 340,000 compounds, 1.3% hits; P06746; Potency, µM (titrated, usually from 114 µM), for inactives: at the highest dose activity change, negative = inhibition, actives largely listed as inhibitors; Pol beta primer extension/strand displacement, fluorescence kinetic; also: potency is read from the fitted curve at half-maximal effect; % is scaled to controls: 0 for no effect and ±100 for the full control effect
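Enzyme-only controls used 10 nM Pol beta; buffer lacking enzyme served as negative control. Compound preincubated 15 min, then 50 nM substrate added; 0 and 10 min reads at room temperature.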
Pol iota inh: inhibitors of human DNA polymerase iota | Pol iota fluorescent replication assay, 10 min | Potency, µM (top dose mostly 115 µM), without a hit: at the top dose activity, negative = inhibition, most hits filed as inhibitors | 390,000 compounds, 1% hits | AID 588590; also: potency is read from the fitted curve at half-maximal effect
Target sequence (Q9UNA4 whole entry, looked up): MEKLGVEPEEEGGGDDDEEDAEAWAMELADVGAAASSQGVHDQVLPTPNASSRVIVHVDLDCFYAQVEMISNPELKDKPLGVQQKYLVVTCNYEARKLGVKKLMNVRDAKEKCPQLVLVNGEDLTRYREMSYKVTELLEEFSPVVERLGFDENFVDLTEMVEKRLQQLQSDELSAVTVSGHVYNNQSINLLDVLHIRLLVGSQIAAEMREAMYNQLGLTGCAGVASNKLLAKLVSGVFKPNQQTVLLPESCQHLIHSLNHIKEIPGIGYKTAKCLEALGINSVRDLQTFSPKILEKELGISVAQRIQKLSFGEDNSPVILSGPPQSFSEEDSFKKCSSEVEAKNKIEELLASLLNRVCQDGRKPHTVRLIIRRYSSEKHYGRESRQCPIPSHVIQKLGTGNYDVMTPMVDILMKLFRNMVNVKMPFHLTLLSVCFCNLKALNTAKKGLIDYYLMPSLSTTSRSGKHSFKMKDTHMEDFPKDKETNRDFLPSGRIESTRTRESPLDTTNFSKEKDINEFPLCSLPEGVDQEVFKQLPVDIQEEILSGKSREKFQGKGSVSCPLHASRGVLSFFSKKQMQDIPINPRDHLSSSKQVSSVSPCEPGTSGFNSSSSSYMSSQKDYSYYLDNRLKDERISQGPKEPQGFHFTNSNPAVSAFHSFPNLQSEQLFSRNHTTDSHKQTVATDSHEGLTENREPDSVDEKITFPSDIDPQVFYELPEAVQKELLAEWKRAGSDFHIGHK
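Fluorescent replication assay read twice, at 0 min and 10 min after adding 50 nM (final) substrate. Enzyme (10 nM) and compounds were first incubated 15 min at room temperature; enzyme-free buffer wells were negative controls.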
L3MBTL1 block: L3MBTL1 (human) inhibition; Q9Y468; AlphaScreen L3MBTL1–H3K9me1 peptide binding; Potency, µM (highest dose often 57.1 µM), for the others: at the top dose activity, negative = inhibition, actives largely listed as inhibitors; 230,000 compounds, 0.66% hits; AID 485360; also: potency is read from the fitted curve at half-maximal effect; % is scaled to controls: 0 for no effect and ±100 for the full control effect; nearly all actives have a fitted effect of over 60% in size
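L3MBTL1 (50 nM) pre-complexed 30 min with biotinylated H3(1-15)K9me1 peptide (75 nM), then compounds added for 30 min at room temperature; AlphaScreen streptavidin donor/nickel chelate acceptor beads (10 ug/mL final) read after 30 min dark incubation.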
PGK validate: TbPGK inhibition, hit validation; shares compounds with Pol kappa inh-1; TbPGK coupled GAPDH assay, Kinase-Glo luminescence; Potency, µM (top dose mostly 57.5 µM), for inactives: at the top dose activity change, negative = inhibition, actives largely listed as inhibitors; 500 compounds, 79% hits; AID 686980; also: potency is read from the fitted curve at half-maximal effect; % is scaled to controls: 0 for no effect and ±100 for the full control effect; nearly all actives have a fitted effect of over 65% in size
POLI cherry-pick: Human Pol iota inhibitor confirmatory assay; shares compounds with Pol kappa inh-1; Pol iota primer extension, TAMRA/BHQ fluorescence; Potency, µM, most hits filed as inhibitors; 1,500 compounds, 77% hits; also: potency is read from the fitted curve at half-maximal effect
GALK confirm: galactokinase (human) inhibition, confirmation; shares compounds with Pol eta inh-1; purified GALK, Kinase-Glo ATP depletion luminescence; Potency, µM (highest dose often 115 µM), for the others: at the top dose activity, negative = inhibition, most hits filed as inhibitors; 150 compounds, 70% hits; AID 2015
Redox cycling: counter-screen for GALK inhibitors: redox cycling H2O2 generation; shares compounds with Pol eta inh-1; Phenol red-HRP H2O2 redox cycling, absorbance 600 nm; Potency, µM (highest dose often 115 µM), without a hit: top-dose activity change, negative = H2O2 signal, most hits filed as inhibitors; 150 compounds, 40% hits; AID 2035
HEK293 viability: HEK-293 cytotoxicity, GALK inhibitor secondary. shares compounds with Pol eta inh-1. HEK-293 viability, ATP luminescence (CellTiter-Glo), 24/48 h. Potency, µM (series often up to 46.1 µM), for inactives: at the highest dose activity change, negative = cytotoxicity, hits mostly inhibitors. 170 compounds, 10% hits. AID 2547; also: potency is read from the fitted curve at half-maximal effect; % is scaled to controls: 0 for no effect and ±100 for the full control effect
Pol kappa inh-2: Pol kappa (human) inhibition, cherry-pick confirmation | shares compounds with Pol eta inh-1 | purified Pol-kappa, fluorescent strand-displacement substrate | Potency, µM, most hits filed as inhibitors | 920 compounds, 76% hits | AID 720501; also: potency is read from the fitted curve at half-maximal effect
Pol eta inh-2: Pol eta (human) inhibition, cherry-pick confirmation. shares compounds with Pol eta inh-1. Pol eta primer extension, TAMRA/BHQ fluorescence, 10 min. 2,600 compounds, 64% hits. Potency, µM, most hits filed as inhibitors; also: potency is read from the fitted curve at half-maximal effect
Numbers without * were called inactive; ? = inconclusive; nt = no result given; [ ] = dose if it differs, or a comment. In the library only some 2.4% were active in any assay of this set; here they are far more common. Calls follow the shape of the dose curve; as a rule, active = well fitted curve in the direction sought with a large enough effect; inconclusive = small, poorly fitted or top-dose-only effect, or another doubt; inactive = no such curve, though single readings can be large; an effect the other way counts as inactive or inconclusive.

SMILES	Pol eta inh-1	Pol kappa inh-1	Pol beta inh	Pol iota inh	L3MBTL1 block	POLI cherry-pick	Pol eta inh-2	others
O=C(CSc1nc(-c2ccc(F)cc2)nc2c1Cc1ccccc1O2)Nc1ccc(C(=O)O)cc1	?	?	4.5µM*	1.4µM*	5µM*	7.5*	nt	PGK validate=2.1µM*;Pol kappa inh-2=7.5*
C=CCOc1ccc(C=NNc2ccc(S(=O)(=O)Nc3ccccc3C(=O)O)cc2[N+](=O)[O-])cc1OC	?	?	nt	14µM*	-27%	19*	85*	PGK validate=5.2µM*;Pol kappa inh-2=?
CC(C)c1ccc(N2C(=O)/C(=C/N(C)C)SC2=S)cc1	?	?	?	7.9µM*	nt	4.2*	3*	Pol kappa inh-2=30*
Nc1nc(=S)c2ncn(C3OC(CO)C(O)C3O)c2[nH]1 (configuration not stated)	4µM*	?	0.16µM*	?	25µM*	34*	27*	PGK validate=12µM*;Pol kappa inh-2=15*
O=C(Nc1ccc(-c2nc3ccccc3[nH]2)cc1)c1ccc(C(F)(F)F)cc1	nt	nt	nt	nt	nt	?	nt
Cc1ccc(CN2CCN(C3CCN(S(=O)(=O)c4ccc(C)cc4)CC3)C(=O)C2=O)cc1	-21%	-7%	-3%	39%	nt	nt	nt
O=C(Nc1nc(-c2ccccc2)cs1)C1COc2ccccc2O1 (configuration not stated)	?	-13%	3%	7%	nt	nt	nt
COC(=O)c1cc(C)nc2c1C(=O)C(=O)C=C2N1CCOCC1	4.5µM*	-10%	-8%	1.3µM*	nt	6*	5.4*	PGK validate=4.6µM*;GALK confirm=5.3µM*;Redox cycling=2.7µM*;HEK293 viability=8.9µM*
CCOc1ccc(NC(=O)CN(C)C(=O)c2cc3c(s2)CCC3)cc1OCC	3.5µM*	nt	nt	nt	nt	17*	34*	Pol kappa inh-2=19*
C=C(C)C(=O)Oc1ccc(N=Nc2ccc(C)cc2)ccc1=O	3.5µM*	50µM*	nt	?	nt	24*	19*	PGK validate=1.5µM*;Pol kappa inh-2=11*
CCCCN(C)C1=CC2=CC(=C(C#N)C#N)CCC2CC1 (configuration not stated)	?	-27%	-2%	?	6%	75*	76*	Pol kappa inh-2=?
Cc1ccc(NC(=O)C(C)OC(=O)c2nc(Cl)ccc2Cl)cc1S(=O)(=O)N1CCOCC1 (configuration not stated)	?	-30%	nt	?	nt	nt	nt
Cc1ccc2c(c1)c(=O)c1c3n2CCN(C(=O)CCl)C3CC1 (configuration not stated)	6.3µM*	-41%	16µM*	?	nt	60*	60*
COc1ccc(C(=O)N/N=C/c2ccc(OC(=O)c3cccc4ccccc34)c([N+](=O)[O-])c2)cc1	?	?	11µM*	?	-17%	?	nt	Pol kappa inh-2=67*
O=C(Nc1nnc(SCc2cc(=O)c3ccccc3[nH]2)s1)c1ccccc1	-13%	-1%[60.1 µM]	-25%	9%	nt	nt	nt
CCN(CC)CCN(C(=O)c1ccco1)c1nc2c(C)cccc2s1	-8%	1%	-13%	2%	nt	nt	nt
O=C(CN1C(=O)N/C(=C\c2cccn2-c2cccc(C(=O)O)c2)C1=O)Nc1ccc(Cl)cc1	nt	nt	nt	nt	nt	60*	?
CN=Cc1nc(-c2ccccc2)oc1O	-15%	-2%	22%	?	-26%	nt	nt
Cc1ccccc1NC(=O)c1cc(-c2ccco2)nc2ccccc12	45µM*	89µM*	nt	40µM*	nt	53*	48*
CN(C)c1ccc(/C=C/c2cc3ccccc3cn2)cc1	nt	?	nt	-19%	nt	nt	nt
O=c1ccc2cc3c4c(c2o1)CCCN4CCC3	?	-33%	0%	?	5%	nt	nt
CCn1cc(C(=O)OCC(=O)Nc2cc(Cl)ccc2C)c(=O)c2ccc(C)nc21	1%	10%	17%	11%	nt	nt	nt
O=C(COC(=O)c1ccc([N+](=O)[O-])o1)NC1CCCCC1	?	-21%	nt	79µM*	-22%	?	?
COc1ccc2[nH]c3c(c2c1)CCN1C(=O)C(CC(=O)NCC24CC5CC(CC(C5)C2)C4)C[C@H](C(=O)N(C(C)C)C(C)C)[C@@]31C (some centres not stated)	-18%	8%	nt	-2%	-16%	nt	nt
CC(C)C[C@@H](CN=[N+]=[N-])N1CCN(CCc2ccccc2)CCC1=O	nt	-12%	nt	29%	nt	nt	nt
SMILES	Pol eta inh-1	Pol kappa inh-1	Pol beta inh	Pol iota inh	L3MBTL1 block	POLI cherry-pick	Pol eta inh-2	others
Cc1cc(-c2n[nH]c(=S)n2/N=C/c2ccc(C)o2)n[nH]1	-12%	-2%	-1%	-20%	-2%	nt	nt
Cc1cccc(NC(=O)C(Cc2ccccc2)N2Cc3ccccc3C2=O)c1C (configuration not stated)	3%	-14%	3%	-12%	nt	nt	nt
CN(C)CCCNC(=O)c1ccc(-c2cc(O)c3ncccc3c2)cc1	-10%	-14%	nt	-9%	20µM*	47*	?
CC(OC(=O)c1cccc(O)c1)C(=O)N(C)Cc1ccccc1 (configuration not stated)	0%	-3%	nt	14%	3%	nt	nt
CS(=O)(=O)c1ccc2nc(NC(=O)Nc3ccccc3F)sc2c1	-1%	12%	49%	-10%	36%	nt	nt
Cc1cccc(C)c1-n1cccc1/C=C1\SC(=S)N(c2cccc(C(=O)O)c2)C1=O	?	-16%	40µM*	?	nt	?	?	Pol kappa inh-2=60*
O=C(O)C1C2C=CC(CC2)C1C(=O)O (configuration not stated)	11µM*	?	18µM*	?	nt	nt	?	PGK validate=12µM*;Pol kappa inh-2=30*
O=C(C1CC1)N1CCN(c2nc3c(F)cc(F)cc3s2)CC1	-15%	-16%[60.1 µM]	33%	?	nt	nt	nt
